Laboratory results reported in PubChem BioAssay AID1159580 (chemical genetic matrix, 2015).
The campaign covered roughly 5,500 compounds. About 2,000 (36%) were called active. Inconclusive results (about 18%) are left out. Cut-off read from the data, not from the text of the source: active = normalized growth mostly below about 0.91 (no sharp cut-off); inconclusive = no clear call, values can overlap the other calls; inactive = mostly above about 0.92. The list shows a part of the results.

Experiment: chemical genetic growth profiling, strain panel (AID 1159580);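 note: tested at 20 µM; growth read once vehicle control cultures reached saturation at 30 °C; 1 = growth at the plate median or of vehicle wells; lower values mean less growth of the strain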
Conditions: growth OD

Measured: normalized growth

CC(C)C1CCC(C(=O)N[C@@H](Cc2ccccc2)C(=O)O)CC1 (some centres not stated)
inactive: S. cerevisiae deletion strains, locus YJR075W, strain HOC1, stronger effect = lower value 0.992 | S. cerevisiae deletion strains, locus YKL009W, strain mrt4, stronger effect = lower value 0.963 | S. cerevisiae deletion strains, locus YKL068W, stronger effect = lower value 1 | S. cerevisiae deletion strains, locus YKL085W, strain MDH1 (second series), stronger effect = lower value 1 | S. cerevisiae deletion strains, locus YKL085W, strain MDH1, stronger effect = lower value 1 | S. cerevisiae deletion strains, locus YKL160W, strain elf1, stronger effect = lower value 0.971 | S. cerevisiae deletion strains, locus YKL190W, strain CNB1, stronger effect = lower value 0.976 | S. cerevisiae deletion strains, locus YKR001C, strain vps1, stronger effect = lower value 1.04 | S. cerevisiae deletion strains, locus YKR026C, strain gcn3, stronger effect = lower value 0.974 | S. cerevisiae deletion strains, locus YKR091W, strain srl3, stronger effect = lower value 0.978 | S. cerevisiae deletion strains, locus YLL001W, strain dnm1, stronger effect = lower value 0.957 | S. cerevisiae deletion strains, locus YLL026W, stronger effect = lower value 0.981 | S. cerevisiae deletion strains, locus YLL041C, strain sdh2, stronger effect = lower value 0.961 | S. cerevisiae deletion strains, locus YLR027C, strain aat2, stronger effect = lower value 0.985 | S. cerevisiae deletion strains, locus YLR039C, strain RIC1, stronger effect = lower value 0.969 | S. cerevisiae deletion strains, locus YLR058C, strain SHM2, stronger effect = lower value 1 | S. cerevisiae deletion strains, locus YLR102C, strain apc9, stronger effect = lower value 0.999 | S. cerevisiae deletion strains, locus YLR113W, strain HOG1, stronger effect = lower value 1.02 | S. cerevisiae deletion strains, locus YLR221C, strain rsa3, stronger effect = lower value 0.987 | S. cerevisiae deletion strains, locus YLR258W, strain gsy2, stronger effect = lower value 0.987 | S. cerevisiae deletion strains, locus YLR262C, strain YPT6 (second series), stronger effect = lower value 0.955 | S. cerevisiae deletion strains, locus YLR262C, strain YPT6, stronger effect = lower value 0.964 | S. cerevisiae deletion strains, locus YLR268W, strain sec22, stronger effect = lower value 1.01 | S. cerevisiae deletion strains, locus YLR320W, strain mms22, stronger effect = lower value 0.979 | S. cerevisiae deletion strains, locus YLR330W, strain CHS5, stronger effect = lower value 1 | S. cerevisiae deletion strains, locus YLR342W, strain FKS1 (second series), stronger effect = lower value 0.965 | S. cerevisiae deletion strains, locus YLR342W, strain FKS1, stronger effect = lower value 0.979 | S. cerevisiae deletion strains, locus YLR357W, strain rsc2, stronger effect = lower value 0.971 | S. cerevisiae deletion strains, locus YLR370C, strain arc18, stronger effect = lower value 0.959 | S. cerevisiae deletion strains, locus YLR371W, strain rom2, stronger effect = lower value 1.01 | S. cerevisiae deletion strains, locus YLR384C, strain iki3, stronger effect = lower value 0.965 | S. cerevisiae deletion strains, locus YLR418C, strain cdc73, stronger effect = lower value 1.05 | S. cerevisiae deletion strains, locus YML016C, strain PPZ1, stronger effect = lower value 1 | S. cerevisiae deletion strains, locus YML032C, strain rad52, stronger effect = lower value 1.02 | S. cerevisiae deletion strains, locus YML120C, strain ndi1, stronger effect = lower value 0.97 | S. cerevisiae deletion strains, locus YML124C, strain tub3, stronger effect = lower value 1.02 | S. cerevisiae deletion strains, locus YMR058W, strain fet3, stronger effect = lower value 0.98 | S. cerevisiae deletion strains, locus YMR078C, strain ctf18, stronger effect = lower value 1.02 | S. cerevisiae deletion strains, locus YMR125W, strain sto1, stronger effect = lower value 0.966 | S. cerevisiae deletion strains, locus YMR129W, stronger effect = lower value 0.977 | S. cerevisiae deletion strains, locus YMR205C, strain PFK2, stronger effect = lower value 0.967 | S. cerevisiae deletion strains, locus YMR223W, strain ubp8, stronger effect = lower value 1.02 | S. cerevisiae deletion strains, locus YMR231W, strain pep5, stronger effect = lower value 0.971 | S. cerevisiae deletion strains, locus YMR263W, strain SAP30, stronger effect = lower value 0.974 | S. cerevisiae deletion strains, locus YMR307W, strain GAS1, stronger effect = lower value 0.998 | S. cerevisiae deletion strains, locus YNL067W, strain RPL9B, stronger effect = lower value 0.999 | S. cerevisiae deletion strains, locus YNL071W, strain lat1, stronger effect = lower value 0.979 | S. cerevisiae deletion strains, locus YNL128W, strain TEP1, stronger effect = lower value 0.971 | S. cerevisiae deletion strains, locus YNL153C, strain GIM3, stronger effect = lower value 1 | S. cerevisiae deletion strains, locus YNL183C, strain NPR1, stronger effect = lower value 0.955 | S. cerevisiae deletion strains, locus YNL209W, strain ssb2, stronger effect = lower value 0.963 | S. cerevisiae deletion strains, locus YNL233W, strain BNI4, stronger effect = lower value 1.01 | S. cerevisiae deletion strains, locus YNL248C, strain rpa49, stronger effect = lower value 0.976 | S. cerevisiae deletion strains, locus YNL250W, strain rad50, stronger effect = lower value 1.01 | S. cerevisiae deletion strains, locus YNL271C, strain bni1, stronger effect = lower value 1.01 | S. cerevisiae deletion strains, locus YNL298W, strain CLA4, stronger effect = lower value 1.01 | S. cerevisiae deletion strains, locus YNL307C, strain MCK1, stronger effect = lower value 1.03 | S. cerevisiae deletion strains, locus YNL322C, strain KRE1 (second series), stronger effect = lower value 0.992 | S. cerevisiae deletion strains, locus YNL322C, strain KRE1, stronger effect = lower value 0.998 | S. cerevisiae deletion strains, locus YNR049C, strain mso1, stronger effect = lower value 0.975 | S. cerevisiae deletion strains, locus YNR052C, strain pop2, stronger effect = lower value 1.01 | S. cerevisiae deletion strains, locus YOL006C, strain TOP1, stronger effect = lower value 1.03 | S. cerevisiae deletion strains, locus YOL012C, strain htz1 1.07 | S. cerevisiae deletion strains, locus YOL147C, strain pex11, stronger effect = lower value 1.02 | S. cerevisiae deletion strains, locus YOR001W, strain rrp6, stronger effect = lower value 0.967 | S. cerevisiae deletion strains, locus YOR061W, strain CKA2, stronger effect = lower value 1 | S. cerevisiae deletion strains, locus YOR069W, strain VPS5, stronger effect = lower value 0.994 | S. cerevisiae deletion strains, locus YOR070C, strain gyp1, stronger effect = lower value 0.974 | S. cerevisiae deletion strains, locus YOR080W, strain dia2, stronger effect = lower value 0.977 | S. cerevisiae deletion strains, locus YOR083W, strain WHI5, stronger effect = lower value 0.984 | S. cerevisiae deletion strains, locus YOR106W, strain vam3, stronger effect = lower value 0.981 | S. cerevisiae deletion strains, locus YOR136W, strain idh2, stronger effect = lower value 1.02 | S. cerevisiae deletion strains, locus YOR144C, strain elg1, stronger effect = lower value 1.01 | S. cerevisiae deletion strains, locus YOR184W, strain ser1, stronger effect = lower value 1 | S. cerevisiae deletion strains, locus YOR231W, strain MKK1, stronger effect = lower value 0.966 | S. cerevisiae deletion strains, locus YOR265W, strain rbl2, stronger effect = lower value 0.975 | S. cerevisiae deletion strains, locus YOR270C, strain vph1, stronger effect = lower value 0.949 | S. cerevisiae deletion strains, locus YOR290C, strain snf2, stronger effect = lower value 0.962 | S. cerevisiae deletion strains, locus YOR316C, strain cot1, stronger effect = lower value 1 | S. cerevisiae deletion strains, locus YPL051W, strain arl3, stronger effect = lower value 0.976 | S. cerevisiae deletion strains, locus YPL055C, strain LGE1, stronger effect = lower value 0.996 | S. cerevisiae deletion strains, locus YPL078C, strain atp4, stronger effect = lower value 0.974 | S. cerevisiae deletion strains, locus YPL106C, strain sse1, stronger effect = lower value 0.96 | S. cerevisiae deletion strains, locus YPL240C, strain hsp82, stronger effect = lower value 0.981 | S. cerevisiae deletion strains, locus YPL241C, strain CIN2, stronger effect = lower value 0.983 | S. cerevisiae deletion strains, locus YPL256C, strain CLN2, stronger effect = lower value 0.982 | S. cerevisiae deletion strains, locus YPR119W, strain clb2, stronger effect = lower value 1.01 | S. cerevisiae deletion strains, locus YPR141C, strain kar3, stronger effect = lower value 1.02 | S. cerevisiae deletion strains, locus YPR163C, strain tif3, stronger effect = lower value 1.02 | S. cerevisiae deletion strains, locus YPR167C, strain met16, stronger effect = lower value 1.01 | S. cerevisiae deletion strains, strain wtn01, stronger effect = lower value 1 | S. cerevisiae strains, strain wild type, stronger effect = lower value 0.986
